According to PubChem BioAssay (Tox21):
Results filed as inconclusive are left out. Activity calls are given as the source filed them. Unless noted, calls come from the whole dose curve; as a rule, active = well fitted curve in the direction sought with a large enough effect in the repeat runs; inconclusive = weak or mixed curves; inactive = no such curve, though single readings can be large; an effect the other way counts as inactive or inconclusive.

Assays:
[1] = qHTS assay for small molecule agonists of the p53 signaling pathway (AID 651631; calls by dose curve; note: nearly all actives have a fitted effect of over 15% in size)
How it was run: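 Quantitative high-throughput format: 4,000 p53RE-bla HCT-116 cells/well, 5 h pre-incubation, 16 h compound exposure at 37 °C, 2 h room-temperature substrate step, fluorescence intensity measured.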

[2] = qHTS assay for small molecules that induce genotoxicity in human embryonic kidney cells expressing luciferase-tagged ATAD5 (AID 651632); note: nearly all actives have a fitted effect of over 15% in size
How it was run: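 Increased luciferase signal from ATAD5-tagged reporter cells indicates DNA-damage-driven ATAD5 induction. HEK293T cells are treated for 16 hr at 37C before detection with Amplite.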

[3] = qHTS assay for small molecule agonists of the p53 signaling pathway - cell viability (AID 651633; calls by dose curve;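 note: p53RE-bla HCT reporter cells with a stable beta-lactamase p53 reporter; series mostly up to about 83 µM; nearly all actives have a fitted effect of over 30% in size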)
How it was run: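 p53RE-bla cells were treated with compound for 16 hours at 37 C. Cytotoxicity was then measured as CellTiter-Glo luminescence after 30 min at room temperature.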

[4] = qHTS assay for small molecules that induce genotoxicity in human embryonic kidney cells expressing luciferase-tagged ATAD5 - cell viability (AID 651634; calls by dose curve; note: nearly all actives have a fitted effect of over 25% in size)
How it was run: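 Cytotoxicity counterscreen in HEK293T cells bearing an ATAD5-luciferase reporter: live-cell protease activity measured by CellTiter-Fluor fluorescence after 15.5 hr compound exposure.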

[5] = qHTS assay for small molecule disruptors of the mitochondrial membrane potential - cell viability (AID 720634; calls by dose curve;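 note: human HepG2 liver cancer cells; series mostly up to about 83 µM; nearly all actives have a fitted effect of over 20% in size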)
How it was run: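 After overnight attachment at 37 C, HepG2 cells received compound or DMSO vehicle for 1 hr. Viability is then taken from ATP-driven luminescence following a 30 min room-temperature CellTiter-Glo step.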

[6] = qHTS assay for small molecule disruptors of the mitochondrial membrane potential (AID 720635); note: potency is the fitted concentration of half-maximal effect
How it was run: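 HepG2 cells exposed to compound 1 hr at 37C, then Mito-MPS dye 30 min. Ratio read of aggregate (540/590 nm) versus monomer (490/535 nm) fluorescence.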

[7] = qHTS assay to test for compound auto fluorescence at 535 nm (green) in HepG2 cells (AID 720675)
[8] = qHTS assay to test for compound auto fluorescence at 460 nm (blue) in HEK293 cells (AID 720678)
How it was run: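 Triamterene serves as the blue fluorophore standard. Compound signal at 405/460 nm is read in HEK293 wells (2,000 cells, 10% dialyzed FBS) after overnight treatment at 37C.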

[9] = qHTS assay to test for compound auto fluorescence at 590 nm (red) in HEK293 cells (AID 720679)
How it was run: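 We plated HEK293 cells in 10% dialyzed FBS medium, let them adhere for 4-5 hr, then added 23 nL compound. Overnight at 37C and 5% CO2 preceded fluorescence measurement at 540/590nm.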

[10] = qHTS assay to test for compound auto fluorescence at 535 nm (green) in HEK293 cells (AID 720680)
[11] = qHTS assay to test for compound auto fluorescence at 460 nm (blue) in HEK293 cell free culture (AID 720681)
How it was run: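 Compounds were added to cell-free DMEM with 10% FBS and fluorescence read directly. The blue channel used 405 nm excitation and 460 nm emission, with triamterene as the reference fluorophore.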

[12] = qHTS assay to test for compound auto fluorescence at 535 nm (green) in HEK293 cell free culture (AID 720682)
How it was run: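 Measurement is a direct plate read of green fluorescence (485 nm in, 535 nm out) after compound addition to serum-supplemented DMEM lacking cells, with fluorescein used to express intensities.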

[13] = qHTS assay to test for compound auto fluorescence at 590 nm (red) in HEK293 cell free culture (AID 720683)
How it was run: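 Cell-free wells of DMEM with 10% FBS received compound, and intrinsic fluorescence was read at excitation/emission 540/590 nm. Values expressed as equivalence to Rose Bengal sodium.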

[14] = qHTS assay to test for compound auto fluorescence at 590 nm (red) in HepG2 cell free culture (AID 720684)
How it was run: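 Compound was pinned into wells holding MEM with 10% FBS and no cells, and red fluorescence was read at Ex/Em 540/590 nm. Signal is expressed as auto fluorescence equivalency relative to Rose Bengal sodium.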

[15] = qHTS assay to test for compound auto fluorescence at 460 nm (blue) in HepG2 cells (AID 720687)
How it was run: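 HepG2 cells in MEM with 10% FBS, attached overnight at 37 C, were exposed to compound or DMSO for 1 hr at 37 C, 5% CO2. Blue fluorescence was read at 405/460 nm, with triamterene as reference fluorophore.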

[16] = target: Glucocorticoid receptor (Homo sapiens) (UniProt P04150); assay: qHTS assay to identify small molecule agonists of the glucocorticoid receptor (GR) signaling pathway (AID 720691; active = well fitted activation curve with a large enough effect in the signal ratio in the repeat runs, not every such curve was filed as active; the % refers to the signal ratio)
How it was run: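 Agonist mode in a HeLa line carrying a GRE-controlled beta-lactamase reporter. Compounds act for 18 h at 37 C before a 2 h room-temperature FRET substrate step and fluorescence reading.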

[17] = qHTS assay to test for compound auto fluorescence at 590 nm (red) in HepG2 cells (AID 720674)
How it was run: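 HepG2 cells, 2,000 per well in MEM with 10% FBS, attached overnight at 37 C, then got 23 nL compound or DMSO. After 1 hr at 37 C, 5% CO2, red fluorescence was read at 540/590 nm against Rose Bengal sodium as reference.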

[18] = qHTS assay to test for compound auto fluorescence at 535 nm (green) in HepG2 cell free culture (AID 720686)
[19] = qHTS assay to test for compound auto fluorescence at 460 nm (blue) in HepG2 cell free culture (AID 720685)
How it was run: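 Compound (23 nL) or DMSO pinned into cell-free MEM with 10% FBS; blue fluorescence read at 405/460 nm excitation/emission, expressed as auto-fluorescence equivalency to triamterene.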

[20] = target: Glucocorticoid receptor (Homo sapiens) (UniProt P04150); assay: qHTS assay to identify small molecule antagonists of the glucocorticoid receptor (GR) signaling pathway (AID 720692; active = well fitted inhibition curve with a large enough effect in the signal ratio in the repeat runs, not every such curve was filed as active; the % refers to the signal ratio)
How it was run: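 Cells plated, rested 4 h at 37 C/5% CO2; compounds in DMSO pin-transferred; dexamethasone added to 5 nM final; 18 h at 37 C; B/G FRET substrate added, 2 h room temperature; fluorescence measured.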
% is set by controls: 0 for no effect and ±100 for the full control effect.

Glucocorticoid receptor (Homo sapiens), sequence (P04150 whole entry, looked up): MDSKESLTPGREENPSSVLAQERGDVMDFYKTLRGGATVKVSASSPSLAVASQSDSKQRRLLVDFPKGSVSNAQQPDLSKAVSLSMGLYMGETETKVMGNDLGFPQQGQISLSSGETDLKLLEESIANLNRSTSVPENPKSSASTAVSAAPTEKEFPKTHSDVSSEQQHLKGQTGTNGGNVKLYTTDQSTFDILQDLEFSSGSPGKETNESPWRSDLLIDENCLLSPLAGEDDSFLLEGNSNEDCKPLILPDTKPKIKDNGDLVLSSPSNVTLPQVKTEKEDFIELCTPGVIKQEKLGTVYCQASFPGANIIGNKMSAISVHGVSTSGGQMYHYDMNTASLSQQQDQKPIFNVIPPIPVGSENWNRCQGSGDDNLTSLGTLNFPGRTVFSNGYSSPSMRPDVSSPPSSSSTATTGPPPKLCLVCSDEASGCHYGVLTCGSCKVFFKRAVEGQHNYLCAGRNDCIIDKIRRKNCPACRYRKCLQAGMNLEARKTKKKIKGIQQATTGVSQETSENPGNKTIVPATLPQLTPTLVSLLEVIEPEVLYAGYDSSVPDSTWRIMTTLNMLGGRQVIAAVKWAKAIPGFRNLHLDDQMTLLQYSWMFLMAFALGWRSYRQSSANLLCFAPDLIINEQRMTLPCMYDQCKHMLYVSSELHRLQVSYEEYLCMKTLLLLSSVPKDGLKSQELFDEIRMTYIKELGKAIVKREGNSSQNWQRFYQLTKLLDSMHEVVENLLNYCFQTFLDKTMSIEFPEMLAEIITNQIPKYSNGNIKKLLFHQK

Nc1cccc(S(=O)(=O)O)c1
inactive: Potency [1] | Potency [2] | Potency [3] | Potency [4] | Potency [5] | outcome [7] | outcome [8] | outcome [9] | outcome [10] | outcome [11] | outcome [12] | outcome [13] | outcome [14] | outcome [15] | Potency [16]
active: Potency [6] 0.0972 µM

CC(C)(CO)[C@@H](O)C(=O)NCCC(=O)O
inactive: Potency [1] | Potency [2] | Potency [3] | Potency [4] | Potency [5] | Potency [6] | outcome [17] | outcome [7] | outcome [8] | outcome [9] | outcome [10] | outcome [11] | outcome [12] | outcome [13] | outcome [14] | outcome [18] | outcome [15]

NCCC(O)(P(=O)(O)O)P(=O)(O)O
inactive: Potency [1] | Potency [2] | Potency [3] | Potency [4] | Potency [5] | Potency [6] | outcome [17] | outcome [7] | outcome [8] | outcome [9] | outcome [10] | outcome [11] | outcome [12] | outcome [13] | outcome [14] | outcome [19] | outcome [18] | Potency [16] | Potency [20]

CCCCNC(=S)NCCCC
inactive: Potency [1] | Potency [2] | Potency [3] | Potency [4] | Potency [5] | Potency [6] | outcome [17] | outcome [7] | outcome [8] | outcome [9] | outcome [10] | outcome [11] | outcome [12] | outcome [13] | outcome [14] | outcome [19] | outcome [18] | outcome [15] | Potency [16] | Potency [20]

CC(C)CC(=O)OCc1ccccc1
inactive: Potency [1] | Potency [2] | Potency [3] | Potency [4] | Potency [5] | Potency [6] | outcome [17] | outcome [7] | outcome [8] | outcome [9] | outcome [10] | outcome [11] | outcome [12] | outcome [13] | outcome [14] | outcome [19] | outcome [18] | outcome [15] | Potency [16] | Potency [20]

Cc1ccc(C=O)s1
inactive: Potency [1] | Potency [2] | Potency [3] | Potency [4] | Potency [5] | Potency [6] | outcome [17] | outcome [7] | outcome [8] | outcome [10] | outcome [11] | outcome [12] | outcome [13] | outcome [14] | outcome [19] | outcome [18] | outcome [15]

CC/C=C\CCOC(=O)CCCCC
inactive: Potency [1] | Potency [2] | Potency [3] | Potency [4] | Potency [5] | Potency [6] | outcome [7] | outcome [8] | outcome [9] | outcome [10] | outcome [11] | outcome [12] | outcome [13] | outcome [14] | outcome [19] | outcome [18]

FC(F)(F)c1ccccc1
inactive: Potency [1] | Potency [2] | Potency [3] | Potency [4] | Potency [5] | Potency [6] | outcome [17] | outcome [7] | outcome [8] | outcome [9] | outcome [10] | outcome [11] | outcome [12] | outcome [13] | outcome [14] | outcome [19] | outcome [18] | outcome [15]

CC(C)C(=O)OCC(C)(C)C(O)C(C)C (stereo not drawn)
inactive: Potency [1] | Potency [2] | Potency [3] | Potency [4] | Potency [5] | Potency [6] | outcome [17] | outcome [7] | outcome [8] | outcome [10] | outcome [11] | outcome [12] | outcome [13] | outcome [14] | outcome [19] | outcome [18] | outcome [15] | Potency [16]

CCOC(=O)[C@H](CCc1ccccc1)N[C@@H](C)C(=O)N1Cc2cc(OC)c(OC)cc2C[C@H]1C(=O)O
inactive: Potency [1] | Potency [2] | Potency [3] | Potency [4] | Potency [5] | Potency [6] | outcome [17] | outcome [8] | outcome [9] | outcome [10] | outcome [11] | outcome [12] | outcome [13] | outcome [14] | outcome [19] | outcome [18] | outcome [15]

CCOC(=O)NCCC[Si](OCC)(OCC)OCC
inactive: Potency [1] | Potency [2] | Potency [3] | Potency [4] | Potency [5] | outcome [17] | outcome [8] | outcome [9] | outcome [10] | outcome [11] | outcome [12] | outcome [13] | outcome [14] | outcome [19] | outcome [18] | outcome [15] | Potency [16]

NC(Cc1ccc(F)cc1)C(=O)O (stereo not drawn)
inactive: activation [1] -4.8% [at 8.3 µM] | activation [2] 3.53% [at 8.08 µM] | activity change, negative = cytotoxicity [3] 33% [at 8.08 µM] | activity, negative = cytotoxicity [4] 10.7% [at 8.08 µM] | activity change, negative = cytotoxicity [5] -3.31% [at 8.08 µM] | fluorescence, relative to Rose Bengal [17] 0.0373% [at 3.72 µM] | fluorescence, % of fluorescein control [7] -0.0482% [at 3.72 µM] | fluorescence, % of triamterene [8] -0.105% [at 3.72 µM] | fluorescence, % of fluorescent control [9] 0.0934% [at 3.72 µM] | fluorescence, % of fluorescein [10] 0.0426% [at 3.72 µM] | fluorescence, % of fluorescent control [11] -0.189% [at 3.72 µM] | activity change [12] 0.0132% [at 3.72 µM] | fluorescence, % of fluorescent control [13] 0.0018% [at 3.72 µM] | fluorescence, % of Rose Bengal [14] -0.117% [at 3.72 µM] | fluorescence, % of fluorescent control [19] -0.0373% [at 3.72 µM] | fluorescence, % of fluorescein control [18] -0.0064% [at 3.72 µM] | fluorescence, % of fluorescent control [15] -0.0921% [at 3.72 µM] | activation [16] -7.29% [at 6.9 µM]

OCc1c2ccccc2cc2ccccc12
active: Potency [6] 30.7 µM
inactive: Potency [1] | Potency [2] | Potency [3] | Potency [5] | outcome [17] | outcome [7] | outcome [8] | outcome [9] | outcome [10] | outcome [11] | outcome [12] | outcome [13] | outcome [14] | outcome [18] | outcome [15]

CC(C)OC(C)C
inactive: Potency [1] | Potency [2] | Potency [3] | Potency [4] | Potency [5] | outcome [17] | outcome [7] | outcome [8] | outcome [9] | outcome [10] | outcome [11] | outcome [12] | outcome [13] | outcome [14] | outcome [19] | outcome [18] | outcome [15] | Potency [16] | Potency [20]
